# Shown are actives, neighbours in structure and some others; about 4.3% of the full set was active somewhere.
# CR mimetic SO: yeast age-related superoxide inhibition as caloric restriction mimetic | S. cerevisiae aged cells, superoxide DHE fluorescence; hits give low values | superoxide response (% of plate mean), % at 10 µM | hit rate 0.18% among 330,000;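 active = superoxide response under a set limit, about three screen SD below normal, cut at about 65% in these data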;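 also: yeast aged for seven days with compound at 30 °C before DHE staining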
# NALP1 inh: blocks the NALP1 inflammasome reconstituted in yeast. hit rate 0.61% among 280,000. inhibition, % at 10 µM. S. cerevisiae NALP1/ASC/caspase-1 growth, X-gal OD620, 72 h. AID 2071; in the data active = inhibition mostly above about 24%, no sharp cut-off; inactive = mostly below about 32%
# dFosB activator: activators of mouse delta FosB homodimer | purified delta FosB, TAMRA-CDK5 oligo fluorescence polarization; percent of positive-control signal above neutral wells | activation, % at 25 µM | P13346 | hit rate 0.99% among 340,000;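 active = mean activation above about 17%, with every replicate also reaching it, limit read from the data, passing the limit was not always enough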
# Target sequence (P13346 whole entry, looked up): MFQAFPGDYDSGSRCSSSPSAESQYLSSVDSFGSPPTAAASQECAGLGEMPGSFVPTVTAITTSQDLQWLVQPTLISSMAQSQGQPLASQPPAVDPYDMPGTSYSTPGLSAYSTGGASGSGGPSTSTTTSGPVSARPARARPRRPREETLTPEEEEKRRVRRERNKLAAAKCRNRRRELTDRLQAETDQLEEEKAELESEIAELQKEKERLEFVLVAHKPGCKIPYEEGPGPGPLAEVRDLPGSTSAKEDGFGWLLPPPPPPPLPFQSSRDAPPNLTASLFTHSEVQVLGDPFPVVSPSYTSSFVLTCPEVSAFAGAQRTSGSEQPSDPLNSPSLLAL
# UBC13 inh: blocks human UBC13 polyubiquitin chain formation | P61088 | TR-FRET | inhibition, % at 20 µM | hit rate 0.47% among 330,000; in the data active = inhibition above about 45%, passing the limit was not always enough
# Target sequence (P61088 whole entry, looked up): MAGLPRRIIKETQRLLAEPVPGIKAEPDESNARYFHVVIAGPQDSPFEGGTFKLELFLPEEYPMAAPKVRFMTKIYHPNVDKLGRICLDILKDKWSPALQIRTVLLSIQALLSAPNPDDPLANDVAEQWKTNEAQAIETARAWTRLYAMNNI
# NR3A LBD binder: modulators (binders) of human NR3A ligand-binding domain | NR3A LBD differential scanning fluorimetry, Tm shift; 0% = protein alone, 100% = glycine-bound protein | hit rate 2.5% among 340,000 | AID 1259313 | Tm shift relative to glycine control, % at 25 µM;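 active = melting temperature shift of at least 10% of the positive control shift, at one fixed dose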
# Superoxide pick: yeast aging superoxide inhibition, cherry pick confirmation; shares compounds with CR mimetic SO; S. cerevisiae aging, superoxide DHE fluorescence; hits give low values; superoxide response (% of plate), % at 10 µM; hit rate 1% among 850; AID 434994;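 active = superoxide signal below 65% of the plate average of sample wells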;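 also: cells aged with compound for 7 days at 30 degrees C before staining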
# DHE counter: DHE fluorescence interference, counter-screen artifact; shares compounds with CR mimetic SO; S. cerevisiae BY4741, flow cytometry; hits give low values; fluorescence response, % at 10 µM; 850 tested, under 10 active;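 active = fluorescence response below 15%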;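 also: lower means stronger quenching of DHE signal or ROS scavenging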
# A number is an active result; 0 = inactive; ? = inconclusive; - = not tested or not shown.
SMILES,CR mimetic SO,NALP1 inh,dFosB activator,UBC13 inh,NR3A LBD binder,Superoxide pick,DHE counter
Cc1c(N(C(=O)c2ccccn2)C2(C(=O)NC3CCCCC3)CCCCC2)c(=O)n(-c2ccccc2)n1C,0,0,0,0,0,-,-
Cc1cccc(C(=O)O/N=C(\N)Cc2ccc([N+](=O)[O-])cc2)c1,0,0,0,0,0,-,-
Cc1ccc(C(=O)N2CCN(c3cccc(Cl)c3)CC2)cc1C,0,0,0,0,0,0,0
COc1ccc(-c2c(-c3cc(OC)cc(OC)c3)n(C)c3ccc(-c4ccc(SC)cc4)cc23)cc1,65,-,0,0,0,0,0
Cc1cccc(-n2ncc3c(N4CCCC4)ncnc32)c1,0,0,0,0,0,0,0
COc1cc(N(Cc2ccccc2)Cc2ccccc2)c2ncn(C(C)C)c2c1,0,-,0,0,0,-,-
Cc1ccc(C(=O)N2CCN(c3ccccc3)CC2)cc1C,0,0,0,0,0,0,0
Cc1ccc2c(CN3CCN(S(=O)(=O)/C=C/c4ccccc4)CC3)cc(=O)oc2c1,0,0,0,0,0,-,-
Cc1cccc(N(Cc2ccccc2)C(=O)CCl)c1,-,0,0,-,0,-,-
COc1ccc(S(=O)(=O)Nc2cccc(Cl)c2)cc1OC,0,0,0,0,0,0,0
COCC(C)Nc1ncnc2c1cnn2-c1ccc(Cl)cc1 (configuration not stated),0,0,0,0,0,0,0
O=S(=O)(Nc1ccc(Cl)cc1)c1ccc(N2CCOCC2)c(NC(=S)NCCN2CCOCC2)c1,0,0,0,0,0,-,-
O=C(O)c1ccccc1C(=O)NC1CCCCNC1=O (configuration not stated),0,0,0,0,0,-,-
Cc1ccc(-c2csc(/C(C#N)=C/Nc3ccc4c(c3)OCCO4)n2)cc1,0,0,0,0,0,-,-
O=C(CN1C(=O)COc2ccc(S(=O)(=O)N3CCOCC3)cc21)Nc1cccc(Cl)c1,0,0,0,0,0,-,-
CCSc1ncc(Cl)c(C(=O)Nc2ccccc2C)n1,62,0,0,0,0,0,0
O=S(=O)(c1ccc(NC(=S)NN=C(Cc2ccccc2)Cc2ccccc2)cc1)N1CCOCC1,0,0,0,0,0,-,-
CC(=O)N1CCC(C(=O)Nc2cc(C)cc(C)c2)CC1,61,0,0,0,0,0,0
CSc1ncc(Cl)c(C(=O)Nc2ccccc2C)n1,0,0,0,0,0,0,0
CCc1c(C)nc2cc(-c3ccccc3)[nH]n2c1=O,0,0,0,0,0,0,0
CCN(CC(=O)Nc1ccc(C)c(S(=O)(=O)N2CCOCC2)c1)Cc1ccccc1,0,-,0,0,0,-,-
COc1ccccc1/C=C/CN1CCC(n2nccc2NC(=O)CCc2ccccc2)CC1,0,0,0,0,0,-,-
COc1ccc(Nc2c3c(nc4ccccc24)CCC3)c(OC)c1,0,0,0,0,0,-,-
CN(c1ccccc1)S(=O)(=O)c1ccc(NC(=O)c2nc(S(C)(=O)=O)ncc2Cl)cc1,62,0,0,0,0,0,0
COc1ccc(C(c2c(C)[nH][nH]c2=O)c2c(C)[nH][nH]c2=O)cc1Br,0,0,0,0,0,-,-
SMILES,CR mimetic SO,NALP1 inh,dFosB activator,UBC13 inh,NR3A LBD binder,Superoxide pick,DHE counter
CS(=O)(=O)Nc1ccc(C(=O)N2CCN(c3ccccc3)CC2)cc1,0,0,0,0,0,0,0
CCc1[nH]c(=O)c(C#N)c2c1CSC(C)(C)C2,0,0,0,0,13,-,-
CC(=O)Nc1ccc2nc(-c3cccn3C)[nH]c2c1,0,0,0,0,0,-,-
NS(=O)(=O)c1ccc(S(=O)(=O)c2ccccc2)nc1,64,-,-,0,0,0,0
COc1ccc(C(=O)CN2C(=O)c3ccccc3C2=O)c(OC)c1,63,0,0,0,0,0,0
COc1ccccc1NS(=O)(=O)CC12CCC(CC1=O)C2(C)C (configuration not stated),0,42,0,0,0,-,-
Cc1cc(NS(=O)(=O)c2ccccc2)cc(Cl)c1O,0,0,0,0,0,0,0
Cc1ccc(S(=O)(=O)N2CC(O)CC2C(=O)O)cc1 (configuration not stated),0,0,0,0,0,0,0
Cc1[nH][nH]c(=O)c1C(c1ccc(O)c(Br)c1)c1c(C)[nH][nH]c1=O,56,0,0,0,0,0,0
Cc1cccc(-c2cc3nc(-c4ccccc4)cc(=O)n3[nH]2)c1,0,0,0,0,0,0,0
COc1cc(OC)cc(C(=O)N[C@H](C(=O)Nc2nc(-c3ccc(F)c(F)c3)cs2)C(C)C)c1,0,0,0,0,0,-,-
CCN(CC)S(=O)(=O)c1ccc(N2CCCC2)c(NC(=O)Cc2ccccc2)c1,40,-,0,0,0,0,0
C=CCN([C@H](C(=O)OC)C(C)C)S(=O)(=O)CCNCc1ccccc1,-,-,0,-,0,-,-
CCc1ccccc1NC(=O)c1nnn(CC(=O)Nc2ccccc2C)c1N,0,0,0,0,0,-,-
NNC(=O)CCn1c2ccccc2c2ccccc21,0,0,0,0,0,0,0
CCOC(=O)c1c(C)[nH]c(C)c1S(=O)(=O)NCC1CCN(Cc2ccccc2OC)CC1,0,0,0,0,0,-,-
O=C(CN1CCN(c2ccccn2)CC1)Nc1ccc(F)cc1F,0,0,0,0,0,0,0
O=C(O)c1ccccc1C(=O)Nc1cc(-c2ccccc2)[nH]n1,0,0,0,0,0,-,-
CN(C)CCNC(=O)c1ccccc1-c1cc2ccccc2c(=O)o1,0,0,0,0,0,-,-
COC(=O)/C=C/c1cnc[nH]1,0,0,0,0,0,-,-
Cc1cccc(-n2ncc3c(N4CCOCC4)ncnc32)c1,0,0,0,0,0,0,0
Cc1ccc(S(=O)(=O)/N=C(/Nc2c(C)cccc2C)c2ccccc2)cc1,0,-,0,0,0,-,-
NS(=O)(=O)c1ccc(NC(=O)Nc2cccc(Cl)c2)cc1,0,0,0,0,33,-,-
O=C(NNc1nc(-c2ccccc2)cs1)c1ccccc1,0,0,0,0,0,-,-
CCSc1ncc(Cl)c(C(=O)Nc2ccccc2)n1,0,0,0,0,0,0,0
SMILES,CR mimetic SO,NALP1 inh,dFosB activator,UBC13 inh,NR3A LBD binder,Superoxide pick,DHE counter
COc1cc(C(=O)Nc2cccc(-c3nnc(-c4ccco4)o3)c2)ccc1OC(C)=O,0,0,0,0,0,-,-
COc1ccc(NS(=O)(=O)c2cccs2)c(OC)c1,0,0,0,0,15.5,-,-
CCCOc1ccc(NC(=O)C2CC(=O)N3CCCN=C3S2)cc1 (configuration not stated),65,0,0,0,0,0,0
O=C(Cn1ccccc1=S)c1ccc(Cl)c(Cl)c1,0,-,-,0,0,-,-
Cn1c(=O)c(C(=O)Nc2ccccc2S(N)(=O)=O)c(O)c2ccccc21,0,0,0,?,0,-,-
CN(C(=O)COC(=O)c1c2c(nc3ccccc13)CCCC2)c1c(N)n(Cc2ccccc2)c(=O)[nH]c1=O,0,-,0,0,0,-,-
CCn1c(CNC(=O)c2ccccc2Br)nnc1SCC(=O)Nc1nncs1,0,0,0,0,0,-,-
CCC(CC)C(=O)Nc1cccc(-c2ccc3nncn3n2)c1,0,0,0,0,0,-,-

# Source: PubChem (several laboratories)
